Test results taken from the supplement of paper PMC11732987, “Enantioselective OTUD7B fragment discovery through chemoproteomics screening and high-throughput optimisation” (Communications Chemistry, 2025).

Columns and labels:
Experiment in all cases: log2 ratio of Biotin-Ahx-Ub-VS probe labelling (fragment/DMSO); higher = less target engagement (more negative = stronger competition), active = hit call of the paper (q ≤ 0.05, log2 ratio ≤ -1)
Settings in all cases: compound concentration: 200 uM; treatment time: 3 h
USP34 = USP34 (UniProt Q70CQ2)
USP34, sequence (Q70CQ2 whole entry, the tested form may be a part): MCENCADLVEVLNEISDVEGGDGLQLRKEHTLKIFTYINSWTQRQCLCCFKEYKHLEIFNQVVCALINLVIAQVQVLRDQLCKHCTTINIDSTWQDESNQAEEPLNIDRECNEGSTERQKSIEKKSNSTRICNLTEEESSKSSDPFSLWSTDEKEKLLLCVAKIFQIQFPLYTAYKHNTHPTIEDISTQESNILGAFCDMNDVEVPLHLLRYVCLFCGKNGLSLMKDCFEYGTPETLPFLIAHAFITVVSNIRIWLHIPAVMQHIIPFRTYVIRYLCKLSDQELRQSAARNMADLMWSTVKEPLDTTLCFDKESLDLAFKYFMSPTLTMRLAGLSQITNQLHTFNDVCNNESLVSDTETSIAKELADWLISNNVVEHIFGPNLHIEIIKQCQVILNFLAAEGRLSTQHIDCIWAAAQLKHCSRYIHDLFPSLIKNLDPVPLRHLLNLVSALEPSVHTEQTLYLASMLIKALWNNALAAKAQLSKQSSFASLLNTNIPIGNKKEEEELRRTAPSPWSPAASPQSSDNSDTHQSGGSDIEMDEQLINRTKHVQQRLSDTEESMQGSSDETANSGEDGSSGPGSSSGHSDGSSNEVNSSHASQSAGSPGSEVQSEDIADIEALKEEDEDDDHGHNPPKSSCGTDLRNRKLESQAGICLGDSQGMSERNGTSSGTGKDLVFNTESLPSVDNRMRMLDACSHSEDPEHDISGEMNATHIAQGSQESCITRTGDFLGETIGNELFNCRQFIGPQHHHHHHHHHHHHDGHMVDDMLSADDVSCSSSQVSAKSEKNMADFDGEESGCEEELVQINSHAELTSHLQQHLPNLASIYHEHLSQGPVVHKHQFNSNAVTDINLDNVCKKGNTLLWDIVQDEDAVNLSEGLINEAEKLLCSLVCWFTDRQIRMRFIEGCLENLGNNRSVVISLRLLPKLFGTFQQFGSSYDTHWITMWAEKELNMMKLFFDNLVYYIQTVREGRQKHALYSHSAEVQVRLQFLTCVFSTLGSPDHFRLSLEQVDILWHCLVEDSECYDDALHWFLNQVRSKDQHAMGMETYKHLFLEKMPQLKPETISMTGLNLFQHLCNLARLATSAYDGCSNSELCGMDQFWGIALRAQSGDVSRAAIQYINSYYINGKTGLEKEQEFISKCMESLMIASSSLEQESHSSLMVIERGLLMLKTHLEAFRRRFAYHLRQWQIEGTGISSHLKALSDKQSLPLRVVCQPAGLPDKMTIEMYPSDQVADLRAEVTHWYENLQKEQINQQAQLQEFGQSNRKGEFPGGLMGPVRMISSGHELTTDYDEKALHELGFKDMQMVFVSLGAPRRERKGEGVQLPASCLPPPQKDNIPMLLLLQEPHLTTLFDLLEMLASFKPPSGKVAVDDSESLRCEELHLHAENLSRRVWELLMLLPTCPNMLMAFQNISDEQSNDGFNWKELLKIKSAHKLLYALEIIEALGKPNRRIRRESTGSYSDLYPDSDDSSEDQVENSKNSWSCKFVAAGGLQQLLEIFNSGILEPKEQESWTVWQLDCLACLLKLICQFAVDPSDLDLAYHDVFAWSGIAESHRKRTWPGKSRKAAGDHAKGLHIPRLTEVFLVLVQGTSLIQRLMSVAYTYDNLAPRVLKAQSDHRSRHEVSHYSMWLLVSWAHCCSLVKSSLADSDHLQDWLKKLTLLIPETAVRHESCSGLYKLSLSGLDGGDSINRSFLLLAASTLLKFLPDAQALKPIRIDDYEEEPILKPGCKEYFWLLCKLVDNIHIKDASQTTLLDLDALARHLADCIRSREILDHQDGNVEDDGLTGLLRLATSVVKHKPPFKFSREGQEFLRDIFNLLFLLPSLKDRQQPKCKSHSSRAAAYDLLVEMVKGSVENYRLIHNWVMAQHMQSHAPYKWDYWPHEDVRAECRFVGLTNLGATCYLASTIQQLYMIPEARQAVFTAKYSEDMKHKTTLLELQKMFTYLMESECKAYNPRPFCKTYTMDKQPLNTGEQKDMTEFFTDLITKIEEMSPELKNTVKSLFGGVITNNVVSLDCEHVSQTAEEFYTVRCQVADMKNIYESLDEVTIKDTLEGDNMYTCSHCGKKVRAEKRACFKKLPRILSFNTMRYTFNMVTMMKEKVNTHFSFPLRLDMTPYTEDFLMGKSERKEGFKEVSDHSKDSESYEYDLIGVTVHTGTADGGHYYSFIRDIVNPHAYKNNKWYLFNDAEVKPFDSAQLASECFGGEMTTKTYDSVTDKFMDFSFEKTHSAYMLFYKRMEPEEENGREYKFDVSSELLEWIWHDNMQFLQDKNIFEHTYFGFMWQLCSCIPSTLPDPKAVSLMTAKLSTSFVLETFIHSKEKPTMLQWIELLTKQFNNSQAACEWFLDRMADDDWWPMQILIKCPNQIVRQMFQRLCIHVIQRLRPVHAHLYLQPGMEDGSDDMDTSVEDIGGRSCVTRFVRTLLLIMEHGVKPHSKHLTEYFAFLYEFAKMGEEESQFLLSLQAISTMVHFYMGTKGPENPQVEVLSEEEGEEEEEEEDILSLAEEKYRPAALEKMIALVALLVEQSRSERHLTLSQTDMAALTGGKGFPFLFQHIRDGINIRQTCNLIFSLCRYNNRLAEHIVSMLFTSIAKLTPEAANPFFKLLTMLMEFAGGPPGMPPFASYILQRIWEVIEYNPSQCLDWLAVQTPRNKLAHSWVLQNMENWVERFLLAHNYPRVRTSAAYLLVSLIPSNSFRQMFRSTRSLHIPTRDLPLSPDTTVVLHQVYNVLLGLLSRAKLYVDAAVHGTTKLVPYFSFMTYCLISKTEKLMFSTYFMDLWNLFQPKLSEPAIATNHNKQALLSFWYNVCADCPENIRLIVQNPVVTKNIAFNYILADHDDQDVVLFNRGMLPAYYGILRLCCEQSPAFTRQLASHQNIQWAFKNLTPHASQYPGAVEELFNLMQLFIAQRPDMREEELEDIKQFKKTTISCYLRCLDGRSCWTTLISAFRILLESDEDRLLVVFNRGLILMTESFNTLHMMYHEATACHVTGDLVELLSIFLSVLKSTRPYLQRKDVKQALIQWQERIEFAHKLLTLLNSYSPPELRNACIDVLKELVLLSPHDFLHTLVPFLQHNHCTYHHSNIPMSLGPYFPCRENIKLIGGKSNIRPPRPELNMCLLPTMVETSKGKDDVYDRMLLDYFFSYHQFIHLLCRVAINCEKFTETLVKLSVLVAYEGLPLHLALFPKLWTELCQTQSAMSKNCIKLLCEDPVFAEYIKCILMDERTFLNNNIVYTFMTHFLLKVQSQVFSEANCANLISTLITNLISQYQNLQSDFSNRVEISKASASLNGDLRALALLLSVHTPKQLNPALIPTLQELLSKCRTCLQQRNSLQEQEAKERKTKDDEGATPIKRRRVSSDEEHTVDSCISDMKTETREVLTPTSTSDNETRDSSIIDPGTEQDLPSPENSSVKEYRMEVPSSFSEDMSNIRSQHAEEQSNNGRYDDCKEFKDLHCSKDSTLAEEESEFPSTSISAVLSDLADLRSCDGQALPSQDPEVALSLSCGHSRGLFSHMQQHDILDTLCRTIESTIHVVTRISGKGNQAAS
Summary of the method: (§1)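 Using Biotin-Ahx-Ub-VS at 0.5 µM final for 1 h, DUBs were labelled in HEK293T lysate (495 µg per sample) that had first been treated in triplicate with fragment at 200 µM or vehicle for 3 h. NeutrAvidin enrichment, LysC and trypsin digestion and diaPASEF LC-MS/MS followed. Spectronaut label-free quantities were global-median-normalised. Values are average log2 fragment/vehicle ratios by unpaired t-test, using proteins with ≥2 unique peptides.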

USP36 = biological target: T1, USP36 (UniProt Q9P275)
T1 sequence (whole entry): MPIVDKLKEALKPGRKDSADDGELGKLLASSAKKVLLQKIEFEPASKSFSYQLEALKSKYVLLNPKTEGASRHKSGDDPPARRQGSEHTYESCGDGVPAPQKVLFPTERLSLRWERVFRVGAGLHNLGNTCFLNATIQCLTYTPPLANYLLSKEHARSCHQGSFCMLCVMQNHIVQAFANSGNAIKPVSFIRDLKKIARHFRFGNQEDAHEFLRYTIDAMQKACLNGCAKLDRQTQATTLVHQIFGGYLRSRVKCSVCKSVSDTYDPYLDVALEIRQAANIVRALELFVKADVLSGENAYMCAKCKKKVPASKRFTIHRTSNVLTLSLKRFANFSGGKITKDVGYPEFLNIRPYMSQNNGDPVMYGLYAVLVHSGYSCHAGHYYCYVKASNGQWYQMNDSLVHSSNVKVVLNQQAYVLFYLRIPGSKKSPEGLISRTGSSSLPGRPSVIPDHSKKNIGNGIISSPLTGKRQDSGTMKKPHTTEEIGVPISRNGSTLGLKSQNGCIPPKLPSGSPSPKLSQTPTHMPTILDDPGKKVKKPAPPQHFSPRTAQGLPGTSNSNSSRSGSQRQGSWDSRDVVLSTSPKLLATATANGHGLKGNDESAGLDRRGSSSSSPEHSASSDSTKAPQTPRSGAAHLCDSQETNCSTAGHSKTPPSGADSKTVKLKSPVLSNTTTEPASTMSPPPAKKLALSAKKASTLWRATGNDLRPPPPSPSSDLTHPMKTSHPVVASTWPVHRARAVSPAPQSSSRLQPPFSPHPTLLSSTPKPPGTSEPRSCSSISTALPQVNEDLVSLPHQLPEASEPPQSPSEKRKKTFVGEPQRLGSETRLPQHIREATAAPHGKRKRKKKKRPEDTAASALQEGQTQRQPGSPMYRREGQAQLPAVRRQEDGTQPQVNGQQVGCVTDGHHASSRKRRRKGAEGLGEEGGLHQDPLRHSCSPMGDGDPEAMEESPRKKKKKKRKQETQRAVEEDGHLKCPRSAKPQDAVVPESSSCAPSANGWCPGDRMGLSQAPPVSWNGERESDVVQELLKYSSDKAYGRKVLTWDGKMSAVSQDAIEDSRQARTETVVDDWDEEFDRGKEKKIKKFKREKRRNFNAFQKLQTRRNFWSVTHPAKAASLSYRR
Summary of the method: as §1

USP38 = biological target: T2, USP38 (UniProt Q8NB14)
T2 sequence (whole entry): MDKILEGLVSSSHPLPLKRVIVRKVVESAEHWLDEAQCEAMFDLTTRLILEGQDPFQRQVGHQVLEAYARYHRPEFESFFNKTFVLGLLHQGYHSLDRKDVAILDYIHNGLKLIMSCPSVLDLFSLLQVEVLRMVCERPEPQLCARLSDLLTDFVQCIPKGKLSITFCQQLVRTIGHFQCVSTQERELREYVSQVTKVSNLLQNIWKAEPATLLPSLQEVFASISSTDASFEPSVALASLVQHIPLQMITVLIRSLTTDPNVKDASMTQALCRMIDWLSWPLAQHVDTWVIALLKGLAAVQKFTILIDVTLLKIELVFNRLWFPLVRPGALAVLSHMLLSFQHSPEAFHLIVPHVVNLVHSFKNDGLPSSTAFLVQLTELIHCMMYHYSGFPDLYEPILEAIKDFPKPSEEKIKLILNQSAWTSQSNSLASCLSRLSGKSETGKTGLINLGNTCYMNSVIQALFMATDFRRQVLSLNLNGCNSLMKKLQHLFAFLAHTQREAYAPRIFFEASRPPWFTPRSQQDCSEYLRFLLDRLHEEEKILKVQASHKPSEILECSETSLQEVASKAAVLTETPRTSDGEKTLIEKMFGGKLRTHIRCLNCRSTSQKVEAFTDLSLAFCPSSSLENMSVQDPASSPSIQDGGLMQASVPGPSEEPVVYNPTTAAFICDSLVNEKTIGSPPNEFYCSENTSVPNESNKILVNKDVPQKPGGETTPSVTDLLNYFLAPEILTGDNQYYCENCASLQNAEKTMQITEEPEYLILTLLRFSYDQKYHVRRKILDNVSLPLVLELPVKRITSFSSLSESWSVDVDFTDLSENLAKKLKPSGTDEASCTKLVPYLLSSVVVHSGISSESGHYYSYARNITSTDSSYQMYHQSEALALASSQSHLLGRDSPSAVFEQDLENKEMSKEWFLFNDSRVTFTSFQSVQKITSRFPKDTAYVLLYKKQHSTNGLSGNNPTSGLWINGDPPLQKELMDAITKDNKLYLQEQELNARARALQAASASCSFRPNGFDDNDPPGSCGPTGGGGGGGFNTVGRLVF
Summary of the method: as §1

USP39 = biological target: T3, USP39 (UniProt Q53GS9)
T3 sequence (whole entry): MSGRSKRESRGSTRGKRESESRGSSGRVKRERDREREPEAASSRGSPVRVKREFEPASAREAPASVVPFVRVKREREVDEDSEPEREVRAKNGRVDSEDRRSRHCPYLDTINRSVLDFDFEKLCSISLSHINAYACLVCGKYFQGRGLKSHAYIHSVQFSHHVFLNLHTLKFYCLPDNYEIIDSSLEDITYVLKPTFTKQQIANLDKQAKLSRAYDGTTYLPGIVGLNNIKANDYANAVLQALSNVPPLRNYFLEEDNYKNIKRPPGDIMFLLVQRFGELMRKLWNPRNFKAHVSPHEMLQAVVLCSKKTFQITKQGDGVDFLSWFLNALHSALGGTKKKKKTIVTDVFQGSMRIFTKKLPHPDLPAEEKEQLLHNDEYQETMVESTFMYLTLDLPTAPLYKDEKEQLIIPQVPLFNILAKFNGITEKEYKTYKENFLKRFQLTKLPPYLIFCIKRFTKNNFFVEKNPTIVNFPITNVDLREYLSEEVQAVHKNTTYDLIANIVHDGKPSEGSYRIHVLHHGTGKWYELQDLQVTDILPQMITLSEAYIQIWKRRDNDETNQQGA
Summary of the method: as §1

USP4 = biological target: T4, USP4 (UniProt Q13107)
T4 sequence (whole entry): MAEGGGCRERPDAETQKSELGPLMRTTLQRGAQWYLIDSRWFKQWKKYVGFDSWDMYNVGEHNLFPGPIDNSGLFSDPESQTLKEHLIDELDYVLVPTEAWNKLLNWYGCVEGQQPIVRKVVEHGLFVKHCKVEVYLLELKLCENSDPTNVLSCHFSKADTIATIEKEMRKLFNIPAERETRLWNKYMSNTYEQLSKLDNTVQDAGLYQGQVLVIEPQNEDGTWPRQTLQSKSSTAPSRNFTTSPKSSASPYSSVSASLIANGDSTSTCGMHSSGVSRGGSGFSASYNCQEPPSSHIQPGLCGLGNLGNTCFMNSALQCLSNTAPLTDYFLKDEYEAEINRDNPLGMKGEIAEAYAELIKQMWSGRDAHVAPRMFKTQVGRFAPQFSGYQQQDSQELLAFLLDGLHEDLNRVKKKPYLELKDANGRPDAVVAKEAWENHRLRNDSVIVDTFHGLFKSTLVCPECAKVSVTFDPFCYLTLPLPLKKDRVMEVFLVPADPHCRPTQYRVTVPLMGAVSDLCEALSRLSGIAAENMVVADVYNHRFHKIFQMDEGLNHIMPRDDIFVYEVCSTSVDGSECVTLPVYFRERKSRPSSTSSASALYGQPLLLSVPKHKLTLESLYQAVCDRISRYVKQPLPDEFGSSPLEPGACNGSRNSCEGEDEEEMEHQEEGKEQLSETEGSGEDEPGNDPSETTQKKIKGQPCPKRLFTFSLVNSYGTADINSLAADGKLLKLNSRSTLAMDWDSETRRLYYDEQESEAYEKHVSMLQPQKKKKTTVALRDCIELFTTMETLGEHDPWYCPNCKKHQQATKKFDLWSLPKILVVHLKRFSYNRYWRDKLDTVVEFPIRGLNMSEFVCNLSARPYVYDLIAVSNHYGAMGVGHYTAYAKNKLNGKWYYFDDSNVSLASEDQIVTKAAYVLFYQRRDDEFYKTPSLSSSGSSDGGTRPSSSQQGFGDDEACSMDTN
Summary of the method: as §1

Measured: log2 ratio of Biotin-Ahx-Ub-VS probe labelling

Cc1cnc2[nH]cc(CCNC(=O)CCl)c2c1
inactive: USP34 -0.162 | USP36 -0.31 | USP38 0.0877 | USP39 0.144 | USP4 -0.338
